Measurements taken from PubChem BioAssay (NCI).
Compounds without any hit were thinned out: in the full panel of roughly 79,000, 15% have a hit. Active and inactive are the calls of the source. No stated cut-off is given here; in the data, active means growth inhibition above about 70%; inactive means the rest.

Legend:
[1] = NCI Yeast Anticancer Drug Screen. Data for the rad50 strain (AID 155);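 further: 0% = growth of vehicle-only cultures of the same strain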; details: S. cerevisiae rad50 strain growth inhibition; at 50.0 µM; hits give high values
Method in brief: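 A DNA repair-deficient yeast mutant serves as the test organism; compound-induced growth inhibition is calculated against vehicle-treated cells.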

[2] = NCI Yeast Anticancer Drug Screen. Data for the mec2-1 strain (AID 157); details: S. cerevisiae mec2-1 strain, at 50.0 µM, hits give high values
Method in brief: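 Growth inhibition is read against vehicle-treated controls after compound exposure of the mec2-1 yeast strain, which is defective in DNA damage repair or cell cycle control.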

[3] = NCI Yeast Anticancer Drug Screen. Data for the sgs1 mgt1 strain (AID 161);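 further: 0% = growth of cultures given vehicle only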; details: S. cerevisiae sgs1 mgt1 strain, at 50.0 µM, hits give high values
Method in brief: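 Growth of a repair-deficient yeast mutant was monitored after compound treatment and expressed as inhibition relative to vehicle-treated cultures.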

[4] = NCI Yeast Anticancer Drug Screen. Data for the cln2 rad14 strain (AID 165);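 further: 0% = growth equal to vehicle treated cultures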; details: S. cerevisiae cln2 rad14 strain, at 50.0 µM, hits give high values
Method in brief: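 Growth inhibition, relative to vehicle-treated controls, is the read-out. The test organism is a yeast strain with defined genetic alterations, cln2 rad14.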

[5] = NCI Yeast Anticancer Drug Screen. Data for the bub3 strain (AID 167); details: S. cerevisiae bub3 mutant strain, at 50.0 µM, hits give high values
Method in brief: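 Inhibition values come from growth of compound-treated mutant yeast normalised to vehicle-treated controls.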

[6] = NCI Yeast Anticancer Drug Screen. Data for the mlh1 rad18 strain (AID 175); details: S. cerevisiae mlh1 rad18 strain growth inhibition; at 50.0 µM; hits give high values
Method in brief: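 Cells of a genetically altered yeast strain, deficient in DNA damage repair, were treated with compound. Their growth was then compared with that of vehicle-treated cultures to give inhibition.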

Measured: growth inhibition

COc1ccc(/C=N/SC(c2ccccc2)(c2ccccc2)c2ccccc2)cc1
inactive: [1] 28.6% | [2] 6% | [3] 13.2% | [4] 13.4% | [5] 0.2% | [6] -4.4%

CSc1nc2c(c(=O)n1C)N=C(c1ccc(Cl)cc1)CC(c1ccccc1)N2 (stereo unspecified)
inactive: [1] 16% | [2] 3.25% | [3] -5.6% | [4] 11.4% | [5] -11.6% | [6] 15.8%

O=C(O)CCNCC(=O)O
inactive: [1] -28.1% | [2] -32.6% | [3] -21.9% | [4] 3.2% | [5] -21.7% | [6] -23.6%

Cc1ncc2c[n+]([O-])ccn12
inactive: [1] 6.05% | [2] 10.9% | [3] -4% | [4] -1.25% | [5] 17.4% | [6] 7.8%

CCOC(=O)C1=C(C)OC(=O)CC1C (stereo unspecified)
inactive: [1] 33.2% | [2] -15.8% | [3] 3.75% | [4] 9.05% | [5] -23.6% | [6] 14%

Oc1ccc(C=Nc2ccccc2)c(O)c1O
inactive: [1] -12.7% | [2] -24.4% | [3] -4.9% | [4] -7.25% | [5] -9.7% | [6] 6.2%

CC(c1ccccc1)c1ccc2ccccc2c1C(=O)O (stereo unspecified)
active: [4] 82%
inactive: [1] 39.8% | [2] 43.2% | [3] 42.6% | [5] 29.6% | [6] 64.8%

CC(=O)Nc1ccc(O)c(CN2CCN(c3ccccc3)CC2)c1
inactive: [1] 33.1% | [2] 16% | [3] 17.6% | [4] 47.2% | [5] 12.1% | [6] 20.3%

OCC(O)C(O)C(O)C(O)/C=N\Nc1ccccc1 (stereo unspecified)
inactive: [1] 43.3% | [2] 67% | [3] 62.8% | [4] 34.1%
active: [5] 81% | [6] 89.1%

NNC(=O)c1ccc(OCc2nc3ccccc3[nH]2)cc1
inactive: [1] -14.8% | [2] -31.9% | [3] 1.2% | [4] 5.1% | [5] -87.2% | [6] -18.7%

Cc1cccc(C(=O)NN)c1
inactive: [1] -4.15% | [2] 10.2% | [3] -20.2% | [4] -5.4% | [5] -0.2% | [6] -5.95%

COc1ccc(C2SCC(=O)N2c2nncs2)cc1F (stereo unspecified)
inactive: [1] 6.2% | [2] 1.55% | [3] 20.9% | [4] 2.9% | [5] 12.6% | [6] 20.2%

[Cl][Ge]([Cl])([c]1ccccc1)[c]1ccccc1
inactive: [1] 29.1% | [2] 20.9% | [3] 29.1% | [4] 12.8% | [5] 43% | [6] 29.1%

CCCCN(CCCC)CC(O)c1cc(-c2ccc(Cl)c(Cl)c2)nc2c(Cl)cc(Cl)cc12 (stereo unspecified)
inactive: [1] 28.3% | [2] 31.1% | [3] -15.7% | [4] 11.6% | [5] -15.5% | [6] -11.8%

OCc1ccc2ccc3ccc(CO)nc3c2n1
inactive: [1] 14.4% | [2] 15.4% | [3] 5.6% | [4] -25.4% | [5] 15.4% | [6] 13.9%

O=C1NC(N2CCCC(CO)C2)=N/C1=C\c1ccc(Cl)cc1 (stereo unspecified)
inactive: [1] 25.6% | [2] -10.9% | [3] -18.9% | [4] 23.6% | [5] -17.8% | [6] -19.1%

O=C1NC(=S)S/C1=C/c1cn(-c2ccccc2)nn1
inactive: [1] 17.4% | [2] 3.15% | [3] -5.05% | [4] -18.2% | [5] 1.75% | [6] 10.6%

CCC(=O)c1ccc(O)c(C)c1
inactive: [1] 4.85% | [2] -2.9% | [3] 0.2% | [4] -2.6% | [5] 37.7% | [6] 2.45%

O=C(O)CC(NC(=O)CP(=O)(O)O)C(=O)O (stereo unspecified)
inactive: [1] -9.4% | [2] -21.9% | [3] -10.6% | [4] 2% | [5] -8.5% | [6] -13.1%

CC(=O)N(/C=C\C1=[N+](C)CCS1)c1ccccc1
inactive: [1] 10.2% | [2] -10.4% | [3] 20.4% | [4] 18.9% | [5] 18.1% | [6] 12.7%

CC(C)(O)C12CC3CC(CC(C3)C1)C2
inactive: [1] 18.4% | [2] -6.15% | [3] 8.35% | [4] -38.2% | [5] 5.25% | [6] 0.2%
